From ChEMBL document CHEMBL4513216, “Probing the Open Global Health Chemical Diversity Library for Multistage-Active Starting Points for Next-Generation Antimalarials” (ACS Infect Dis, 2020)
The whole screen tested about 69,000 compounds, of which about 8,600 (12%) showed an effect of 50% or more. This is one part of a sample in which strong results are shown more often than they occur.

The compounds below were run on Plasmodium berghei (assay: Screen against P. berghei liver stage (PbLuc), transformed with Luciferase, at 10uM). Conditions: tested at 10 uM.
Type: functional, HepG2

Compared with `CCc1ccc(C(=O)N2CCN(CC(O)c3ccccc3)CC2)o1` (configuration not stated), `COc1ccc(CN(C)[C@@H]2CN(C(=O)c3ccccc3)C[C@H]2O)cc1` is lower in INHIBITION: 37.9% for the first, 25.6% for the second.

Going from `c1ccc(Cc2nnc(CN3CCc4cncnc4C3)o2)cc1` to `c1cncc(COCc2nnc3n2CCN(CC2CC2)C3)c1`, the INHIBITION rises from -31.3% to -15.7%.

Going from `Cc1noc(C)c1CN1CCC(N(C)Cc2noc(C(C)C)n2)C1` (configuration not stated) to `CC(=O)N(Cc1ncc(C)o1)C1CCN(Cc2cc(C)on2)C1` (configuration not stated), the INHIBITION falls from 29.8% to -16%.

Compared with `CSCC[C@H](N)c1nnc(SCc2cc(C)ccc2C)o1`, `CCc1sc(C(=O)N2CCC(Nc3ccc(C)nn3)CC2)cc1C` is higher in INHIBITION: 12.5% for the first, 42% for the second.

Compared with `Cc1nc(C)n(CC2CCCN2CC(=O)NCCc2ccsc2)n1` (configuration not stated), `Cc1nc(C)n(CC2CCCN2CC(=O)NCCc2ccccc2)n1` (configuration not stated) is lower in INHIBITION: 91.3% for the first, 9.54% for the second.

Compared with `O=C(CN1CCCCC1Cn1cncn1)NCCc1ccsc1` (configuration not stated), `O=C(CN1CCCC1Cn1cncn1)NCCC1=CCCCC1` (configuration not stated) is higher in INHIBITION: -81.3% for the first, 27.6% for the second.

First: CC(=O)NCCNC(=O)CN1CCCC1Cn1nc(C)nc1C (configuration not stated)
Second: Cc1nc(C)n(CC2CCCN2CC(=O)NCCC2=CCCCC2)n1 (configuration not stated)
The INHIBITION of the first is lower: 1.56% for the first, 77.7% for the second.

First: COc1ccc(CN2CCO[C@H]3CN(C4CCC4)CC[C@H]3C2=O)cc1
Second: COc1ccc(CN(C)[C@@H]2CN(C(=O)c3cnn(C)c3)C[C@H]2O)cc1
The INHIBITION of the first is higher: 17.2% for the first, 2.71% for the second.

Compared with `O=C(c1cccc(F)c1)N1CCOC(c2nc(-c3ncccn3)no2)C1` (configuration not stated), `COc1ccnc(N2CCN(Cc3nc(-c4ccoc4)no3)CC2)c1` is lower in INHIBITION: 13.1% for the first, 9.52% for the second.

Going from `CC(C)c1nnc2n1CCN(CCC(=O)Nc1sccc1C#N)C2` to `COC(CNC(=O)C1CCN(S(C)(=O)=O)CC1)c1ccc(C)s1` (configuration not stated), the INHIBITION rises from 5.7% to 36.8%.

Compared with `CN(C)Cc1cc(C2CCCN(S(=O)(=O)c3cccc(Cl)c3)C2)nn1C` (configuration not stated), `COc1ccc(CN(C)[C@@H]2CN(C(=O)c3ccnn3C)C[C@H]2O)cc1` is lower in INHIBITION: -14.2% for the first, -55% for the second.

First: Cc1ncc(CN2CCCC(c3cc(C(F)(F)F)[nH]n3)C2)s1 (configuration not stated)
Second: CO[C@@H]1CC[C@H]2[C@H]1OCCN2C(=O)c1ccc(C)nc1
The INHIBITION of the first is lower: -17.6% for the first, 67% for the second.

Going from `CNS(=O)(=O)c1ccc(C(=O)NCCNc2ncccn2)cc1` to `CCCNC(=O)c1ccc(S(=O)(=O)NCC2(O)CCCNC2)cc1` (configuration not stated), the INHIBITION rises from 33% to 43.4%.

Going from `CCOCCC1(CNC(=O)c2ccncc2)CCC1` to `CCCNC(=O)c1ccc(S(=O)(=O)NCC2(COC)CCCC2)cc1`, the INHIBITION rises from -37.7% to 89.7%.

First: CCCNC(=O)c1ccc(S(=O)(=O)NC2(COC)CCCC2)cc1
Second: CCCNC(=O)NCc1ccccc1NS(=O)(=O)c1ccccc1
The INHIBITION of the first is higher: 56.3% for the first, -24.7% for the second.

Going from `COc1ccc(CN(C)[C@@H]2CN(C(=O)c3cncs3)C[C@H]2O)cc1` to `COc1ccc(CN(C)[C@@H]2CN(C(=O)c3cccs3)C[C@H]2O)cc1`, the INHIBITION falls from 56.8% to 24.5%.

First: COc1ccc(CN(C)[C@@H]2CN(C(=O)c3cccnc3)C[C@H]2O)cc1
Second: COc1ccc(Cn2cc(C(=O)N(C)CCN(C)C)nn2)cc1
The INHIBITION of the first is higher: 52% for the first, 28.5% for the second.

First: Cc1nc(C)n(CC2CCCN2Cc2cn3cc(Cl)ccc3n2)n1 (configuration not stated)
Second: Cc1cccc(C(=O)N2CCO[C@H]3[C@H](OCCN(C)C)CC[C@@H]32)n1
The INHIBITION of the first is lower: 15.3% for the first, 54% for the second.

Going from `Cc1cc(C(=O)N2C[C@@H]3CCCO[C@@H]3[C@H](N3CCOCC3)C2)c(C)[nH]1` to `Cc1ccc(C(=O)N2C[C@@H]3CCCO[C@@H]3[C@H](N3CCOCC3)C2)cn1`, the INHIBITION rises from 4.02% to 52.6%.

First: CN(C)CCO[C@@H]1CC[C@H]2[C@H]1OCCN2C(=O)c1ccncc1
Second: Cc1ccc(C(=O)N2CCO[C@H]3[C@H](OCCN(C)C)CC[C@@H]32)cn1
The INHIBITION of the first is higher: 29.3% for the first, -9.26% for the second.

First: Cc1ccccc1C(=O)N1CCO[C@H]2[C@H](OCCN(C)C)CC[C@@H]21
Second: CO[C@H]1CC[C@H]2[C@H]1OCCN2C(=O)c1ccc(C)nc1
The INHIBITION of the first is higher: -0.371% for the first, -6.39% for the second.

Going from `O=C(c1ccccc1)N1C[C@@H]2CCCO[C@@H]2[C@H](N2CCOCC2)C1` to `O=C(c1ccccc1)N1C[C@@H]2CCCO[C@@H]2[C@H](N2CCCC2)C1`, the INHIBITION rises from 49.7% to 52.6%.

`Cn1cccc1C(=O)N1C[C@@H]2CCCO[C@@H]2[C@H](N2CCOCC2)C1` and `Cc1ccc(C(=O)N2C[C@@H]3CCCO[C@@H]3[C@H](N3CCCC3)C2)cn1` are the same in INHIBITION: 30.5% for the first, 30.5% for the second.

`CCS(=O)(=O)CCN(C)C(=O)NC(C)c1ccc(C)s1` (configuration not stated) was tested, and the INHIBITION was 22.6%.
